Results reported in PubChem BioAssay.
Results filed as inconclusive are left out. Active and inactive are the calls of the source.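 Rule for the calls, unless noted: active = inhibition above 50%, about 3 SD of the validation set; inactive = the rest.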

Tests used:
[1] = yeast TOR pathway RPL19A-GFP modulators, primary screen, cell-based, S. cerevisiae, multiplex flow cytometry (AID 1862; in the data active = percent of DMSO control GFP below about 86%;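 note: lower values mimic rapamycin by blocking the RPL19A rise seen in DMSO cells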); conditions: S. cerevisiae RPL19A-GFP strain, flow cytometry fluorescence, 3 h; at 10 µM; stronger effect = lower value
[2] = modulators of MEP2-GFP levels in yeast, primary screen, S. cerevisiae, multiplex flow cytometry (AID 1867;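 active = GFP response, as percent of the DMSO control, above the screen-wide mean plus 3 SD, about 139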;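 note: median GFP channel fluorescence of barcode-gated MEP2-GFP cells measured by flow cytometry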); conditions: S. cerevisiae MEP2-GFP strain, 3 h, at 10 µM, stronger effect = higher value, 100% means same as DMSO wells
[3] = modulators of CIT2-GFP expression in yeast, primary screen, S. cerevisiae, GFP fusion, multiplex flow cytometry (AID 1870;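 active = percent response above a set limit, the screen-wide mean plus 3 SD, cut at about 130% in these data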;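 note: barcoded CIT2-GFP strain pooled with four other GFP strains with rapamycin as positive control; median GFP fluorescence per well over plate mean of DMSO wells so 100% = DMSO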); conditions: 3 h, at 10 µM, stronger effect = higher value
[4] = modulators of LAP4-GFP expression in yeast, primary screen, S. cerevisiae, multiplex flow cytometry (AID 1873;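 active = GFP signal, as percent of the solvent control, above the screen mean plus 3 SD, about 149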); conditions: 3 h, at 10 µM, stronger effect = higher value
[5] = modulators of AGP1-GFP expression in yeast TOR pathway, primary screen, cell-based, multiplex flow cytometry, S. cerevisiae (AID 1887;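 active = GFP signal above the screen-wide mean plus 3 SD, that is over about 124.5% of the solvent control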;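 note: AGP1-GFP fusion strain of S. cerevisiae within a five-strain barcoded multiplex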); conditions: 3 h, at 10 µM, stronger effect = higher value
[6] = inhibitors of CD8+ T cell-vesicle binding, pilot screen, LFA-1/ICAM-1 modulator project, MLPCN validation set, flow cytometry (AID 2523;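 active = response below a set limit, under 55% cells CD8-positive and vesicle-bound, and CD8 cells' 90th-percentile brightness under 279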;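 for vesicle binding response: mean PE anti-B7-1 fluorescence of CD8+ cells relative to row control; 100% = QL9-loaded vesicles with DMSO vehicle in the same plate row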); conditions: 2C mouse CD8+ T cells, at 7 µM, stronger effect = lower value; double positive events: measured here: CD8+/vesicle+ event percentage
[7] = target: Integrin beta-1 (Homo sapiens) + Integrin alpha-4 (Homo sapiens) (UniProt P13612+P05556); experiment: inhibition of HUTS-21 binding to VLA-4, pilot screen, VLA-4 allosteric modulator project, U937 cells, HUTS-21 mAb, flow cytometry, validation set (AID 2674); conditions: HUTS-21 LIBS mAb binding, at 6.7 µM, stronger effect = higher value, binding induced by LDV ligand;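 note: antibody binding induced by the VLA-4 ligand LDV present at three times its Kd; 0% = LDV ligand with antibody and no compound and 100% = antibody without LDV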
[8] = superoxide lowering in aged yeast cells, pilot screen, validation compound set (AID 2706;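 active = superoxide response below 65% of plate, a cut near 3 SD across the whole screen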;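 note: yeast exposed to compound for one week at 30 degrees C before staining; 100% = mean of all compound wells on the same plate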); conditions: S. cerevisiae aging, superoxide DHE fluorescence; at 10 µM, stronger effect = lower value
[9] = target: Beta-adrenergic receptor kinase 1 (Homo sapiens) (UniProt P25098); experiment: GRK2 binders displacing RNA aptamer, biochemical, validation, human GRK2, bead flow cytometry (AID 488806;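 active = aptamer binding inhibition above 30%, about 3 SD of noise from non-fluorescent compounds; inactive = inhibition at or below 30%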); conditions: bead-bound GRK2, FAM-aptamer displacement, at 10 µM, stronger effect = higher value
[10] = target: AP-2 complex subunit beta (Homo sapiens) (UniProt P63010); experiment: inhibitors of arrestin peptide binding to AP2, pilot screen, biochemical, validation set, GST-AP2 beads, flow cytometry (AID 504541;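 active = inhibition above 54%, about 3 SD of non-fluorescent compounds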;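 note: AP2 carries R879A mutation and is captured from E. coli lysate; bead-bound FITC arrestin peptide fluorescence measuring arrestin peptide binding to AP2; 0% = DMSO wells and 100% = excess unlabeled arrestin peptide control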); conditions: FITC arrestin peptide, at 10 µM, stronger effect = higher value, AP2 beta2 appendage fragment, R879A mutant
[11] = yeast V-ATPase proton transport modulators, S. cerevisiae, pHLuorin, HTS validation (AID 504600; in the data active = response above about 15%;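 note: plate controls were DMSO for no effect and reference compound for full effect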); conditions: S. cerevisiae pHLuorin cytosolic pH, at 10 µM, stronger effect = higher value
[12] = tested on: anti-desmoglein-3 scFv antibody binding to human DSG3; experiment: inhibitors of anti-DSG3 scFv binding to DSG3, pilot screen, biochemical, validation compound set, bead-based, flow cytometry (AID 588368;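 active = binding below the plate cutoff, the plate median minus 3 SD, with a reading above zero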;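 note: signal is the median channel fluorescence of bead-bound GFP antibody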); conditions: Protein G beads, DSG3-Fc, scFv-GFP binding, at 10 µM, stronger effect = lower value
[13] = inhibitors of fungal efflux pumps CDR1, CDR2, MDR1, pilot screen, validation compound set, multiplex, phenotypic (AID 588506;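 active = efflux inhibition above 0.42, the validation set average plus 4 SD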;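 note: Nile Red retained in cells so higher fluorescence means more efflux inhibition; 0 = negative control wells and 1 = enniatin B 25 µM full block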); conditions: S. cerevisiae pump-expressing triplex, Nile Red efflux flow cytometry; at 10 µM; stronger effect = higher value; the pumps come from Candida albicans
[14] = target: ATP-binding cassette sub-family B member 6 (Homo sapiens) (UniProt Q9NP58); experiment: ABCB6 transporter inhibitors, pilot screen, K562-ABCB6 cells, flow cytometry, validation set (AID 588550;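 active = inhibition above the screen-wide mean plus 3 SD, about 51%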;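 note: 0% = DMSO wells and 100% = benzethonium chloride 70 µM positive control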); conditions: K562-ABCB6 porphyrin accumulation, 1 h, at 10 µM, stronger effect = higher value
[15] = promoters of myeloid differentiation in arrested cells, primary screen, cell-based, GFP/MAC1 double positive, flow cytometry, validation set (AID 588685;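 active = differentiation response of at least 50%, scaled between solvent and reference control, from cells with both markers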;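 note: compound exposure lasts four days before antibody staining and flow analysis; 0% = DMSO wells and 100% = 5 µM fulvestrant positive control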); conditions: ER-HoxA9 marrow cells, stronger effect = higher value, normalized: vehicle 0, fulvestrant 100

AP-2 complex subunit beta (Homo sapiens), sequence (P63010 whole entry, looked up, the tested form may be a part, one chain of several): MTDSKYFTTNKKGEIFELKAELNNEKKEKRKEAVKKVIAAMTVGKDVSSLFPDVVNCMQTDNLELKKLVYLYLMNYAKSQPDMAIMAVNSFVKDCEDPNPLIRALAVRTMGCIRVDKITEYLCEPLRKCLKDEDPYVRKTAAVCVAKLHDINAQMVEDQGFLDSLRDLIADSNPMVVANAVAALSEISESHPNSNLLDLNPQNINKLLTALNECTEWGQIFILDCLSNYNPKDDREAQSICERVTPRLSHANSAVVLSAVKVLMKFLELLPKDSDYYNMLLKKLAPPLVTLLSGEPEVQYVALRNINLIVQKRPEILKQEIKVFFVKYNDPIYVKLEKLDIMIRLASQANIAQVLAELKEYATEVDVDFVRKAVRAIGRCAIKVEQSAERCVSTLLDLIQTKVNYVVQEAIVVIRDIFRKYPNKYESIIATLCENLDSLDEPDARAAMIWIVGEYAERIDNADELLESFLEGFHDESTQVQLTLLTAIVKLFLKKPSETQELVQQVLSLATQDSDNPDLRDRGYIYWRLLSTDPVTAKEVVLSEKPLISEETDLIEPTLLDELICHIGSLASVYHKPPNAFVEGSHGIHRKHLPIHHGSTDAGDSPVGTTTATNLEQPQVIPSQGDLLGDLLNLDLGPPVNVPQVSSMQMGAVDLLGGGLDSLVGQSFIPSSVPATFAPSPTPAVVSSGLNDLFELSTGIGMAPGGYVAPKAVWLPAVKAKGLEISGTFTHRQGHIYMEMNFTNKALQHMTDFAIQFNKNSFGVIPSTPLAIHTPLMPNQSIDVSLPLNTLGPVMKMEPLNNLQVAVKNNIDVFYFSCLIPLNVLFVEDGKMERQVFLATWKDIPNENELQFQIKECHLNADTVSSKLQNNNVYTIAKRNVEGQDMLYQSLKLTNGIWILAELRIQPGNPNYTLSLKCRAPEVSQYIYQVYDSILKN
Integrin beta-1 (Homo sapiens) + Integrin alpha-4 (Homo sapiens), sequence (P05556 whole entry, looked up): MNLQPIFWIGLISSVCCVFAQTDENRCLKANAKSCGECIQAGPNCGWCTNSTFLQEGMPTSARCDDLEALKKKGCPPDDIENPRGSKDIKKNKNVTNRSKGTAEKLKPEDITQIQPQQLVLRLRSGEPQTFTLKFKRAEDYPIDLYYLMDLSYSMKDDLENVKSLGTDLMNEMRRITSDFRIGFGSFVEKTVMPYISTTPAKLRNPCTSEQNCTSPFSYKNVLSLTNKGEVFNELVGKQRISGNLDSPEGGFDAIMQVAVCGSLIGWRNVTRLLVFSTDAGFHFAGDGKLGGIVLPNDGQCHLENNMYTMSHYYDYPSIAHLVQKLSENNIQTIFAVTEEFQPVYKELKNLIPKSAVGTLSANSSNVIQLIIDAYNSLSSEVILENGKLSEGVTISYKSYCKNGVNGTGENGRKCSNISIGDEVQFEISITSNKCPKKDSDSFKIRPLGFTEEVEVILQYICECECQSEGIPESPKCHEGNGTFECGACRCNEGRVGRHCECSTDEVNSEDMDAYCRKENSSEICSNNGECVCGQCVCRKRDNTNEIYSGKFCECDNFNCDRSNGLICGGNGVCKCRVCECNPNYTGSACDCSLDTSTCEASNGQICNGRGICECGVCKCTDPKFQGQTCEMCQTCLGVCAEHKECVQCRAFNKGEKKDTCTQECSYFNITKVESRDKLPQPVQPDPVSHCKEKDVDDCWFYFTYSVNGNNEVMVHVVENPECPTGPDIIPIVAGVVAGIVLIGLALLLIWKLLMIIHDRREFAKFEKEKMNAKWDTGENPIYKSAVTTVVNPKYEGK
Integrin beta-1 (Homo sapiens) + Integrin alpha-4 (Homo sapiens), sequence (P13612 whole entry, looked up): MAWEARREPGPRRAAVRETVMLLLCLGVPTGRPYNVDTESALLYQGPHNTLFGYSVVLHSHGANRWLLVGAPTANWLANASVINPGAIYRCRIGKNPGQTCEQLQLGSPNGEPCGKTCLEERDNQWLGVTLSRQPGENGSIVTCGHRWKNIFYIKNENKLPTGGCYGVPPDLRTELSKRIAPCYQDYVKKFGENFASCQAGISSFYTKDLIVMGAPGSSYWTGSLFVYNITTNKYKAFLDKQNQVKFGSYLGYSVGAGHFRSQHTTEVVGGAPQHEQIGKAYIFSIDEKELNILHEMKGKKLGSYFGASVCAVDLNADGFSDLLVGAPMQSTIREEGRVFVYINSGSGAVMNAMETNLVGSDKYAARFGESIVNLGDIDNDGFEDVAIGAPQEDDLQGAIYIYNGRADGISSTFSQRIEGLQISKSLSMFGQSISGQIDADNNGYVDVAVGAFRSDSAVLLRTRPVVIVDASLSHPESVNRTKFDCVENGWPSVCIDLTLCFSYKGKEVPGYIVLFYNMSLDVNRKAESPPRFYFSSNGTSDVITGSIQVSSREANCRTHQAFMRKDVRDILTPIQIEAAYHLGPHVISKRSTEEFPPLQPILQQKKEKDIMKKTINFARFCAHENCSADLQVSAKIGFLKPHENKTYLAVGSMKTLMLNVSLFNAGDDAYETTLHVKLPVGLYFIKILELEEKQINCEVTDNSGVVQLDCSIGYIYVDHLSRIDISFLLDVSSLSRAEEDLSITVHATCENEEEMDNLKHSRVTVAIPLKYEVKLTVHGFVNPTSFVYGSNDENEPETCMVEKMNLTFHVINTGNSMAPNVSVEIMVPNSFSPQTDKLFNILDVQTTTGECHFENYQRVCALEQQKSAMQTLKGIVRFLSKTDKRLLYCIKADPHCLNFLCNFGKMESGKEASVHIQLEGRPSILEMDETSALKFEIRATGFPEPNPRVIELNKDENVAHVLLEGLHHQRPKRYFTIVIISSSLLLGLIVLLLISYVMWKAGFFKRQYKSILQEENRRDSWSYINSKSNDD
ATP-binding cassette sub-family B member 6 (Homo sapiens), sequence (Q9NP58 whole entry, looked up): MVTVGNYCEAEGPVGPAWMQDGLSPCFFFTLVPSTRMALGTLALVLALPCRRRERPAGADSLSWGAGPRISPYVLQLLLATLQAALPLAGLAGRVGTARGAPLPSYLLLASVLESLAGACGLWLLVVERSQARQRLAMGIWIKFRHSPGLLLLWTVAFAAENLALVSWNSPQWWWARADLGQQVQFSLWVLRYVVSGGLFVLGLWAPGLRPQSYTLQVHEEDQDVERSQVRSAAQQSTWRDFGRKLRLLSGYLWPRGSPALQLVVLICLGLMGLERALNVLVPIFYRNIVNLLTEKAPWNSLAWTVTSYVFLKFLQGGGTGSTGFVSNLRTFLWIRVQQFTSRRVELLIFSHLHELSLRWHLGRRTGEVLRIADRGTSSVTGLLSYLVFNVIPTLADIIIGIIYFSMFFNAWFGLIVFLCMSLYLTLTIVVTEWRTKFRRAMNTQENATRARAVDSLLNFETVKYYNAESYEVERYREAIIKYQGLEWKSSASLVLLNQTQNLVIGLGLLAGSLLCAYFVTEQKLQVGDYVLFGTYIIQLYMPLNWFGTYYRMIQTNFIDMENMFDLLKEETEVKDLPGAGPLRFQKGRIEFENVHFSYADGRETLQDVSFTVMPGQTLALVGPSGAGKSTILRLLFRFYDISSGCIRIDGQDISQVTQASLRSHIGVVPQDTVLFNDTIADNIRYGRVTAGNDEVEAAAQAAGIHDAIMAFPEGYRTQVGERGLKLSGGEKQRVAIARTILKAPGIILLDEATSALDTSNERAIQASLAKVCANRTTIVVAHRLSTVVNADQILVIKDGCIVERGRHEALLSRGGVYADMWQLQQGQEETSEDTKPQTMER
Beta-adrenergic receptor kinase 1 (Homo sapiens), sequence (P25098 whole entry, looked up): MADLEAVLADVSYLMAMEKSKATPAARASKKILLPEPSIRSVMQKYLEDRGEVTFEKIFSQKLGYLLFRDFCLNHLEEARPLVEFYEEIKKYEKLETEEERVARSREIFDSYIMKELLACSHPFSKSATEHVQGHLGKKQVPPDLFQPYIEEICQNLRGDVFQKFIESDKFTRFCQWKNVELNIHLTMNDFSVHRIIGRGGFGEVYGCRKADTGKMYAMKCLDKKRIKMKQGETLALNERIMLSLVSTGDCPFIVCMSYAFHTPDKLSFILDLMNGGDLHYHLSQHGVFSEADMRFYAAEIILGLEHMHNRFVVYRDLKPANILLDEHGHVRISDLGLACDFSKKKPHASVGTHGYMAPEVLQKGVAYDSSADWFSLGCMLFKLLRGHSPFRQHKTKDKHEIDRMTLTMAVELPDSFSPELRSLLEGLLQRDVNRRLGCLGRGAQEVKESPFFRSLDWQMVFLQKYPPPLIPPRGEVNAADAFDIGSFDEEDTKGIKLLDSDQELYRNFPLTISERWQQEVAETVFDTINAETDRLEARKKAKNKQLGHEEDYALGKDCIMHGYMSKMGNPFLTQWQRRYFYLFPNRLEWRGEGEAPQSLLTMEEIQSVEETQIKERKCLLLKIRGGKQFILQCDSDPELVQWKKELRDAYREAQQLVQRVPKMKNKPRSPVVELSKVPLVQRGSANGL

Row | Compound | percent of DMSO control GFP [1] | GFP response vs DMSO [2] | percent response of DMSO control [3] | GFP response vs DMSO [4] | GFP response, % of DMSO [5] | double positive events [6] [%] | vesicle binding response [6] | inhibition [7] | superoxide response (% of plate) [8] | aptamer binding inhibition [9] | inhibition [10] | response [11] | binding (% of control) [12] | efflux inhibition (fraction of control) [13] | inhibition [14] | differentiation response [15]
1 | CC1=CC(C)(C)N2C(=O)C3(NCCc4c3[nH]c3ccccc43)c3cc(C)cc1c32 (stereo not given) | 103% (inactive) | 98.9% (inactive) | 99.8% (inactive) | 82.3% (inactive) | 93.6% (inactive) | 63 | 162% (inactive) | 22.1% (inactive) | 97.3% (inactive) | -3% (inactive) | -4.18% (inactive) | 3.88% (inactive) | 104% (inactive) | 0.41 (inactive) | 4% (inactive) | -5.05% (inactive)
2 | CC(C)(C)NC[C@H](O)COc1nsnc1N1CCOCC1 | 94.4% (inactive) | 136% (inactive) | 108% (inactive) | 78.7% (inactive) | 93.1% (inactive) | 70.5 | 173% (inactive) | 17.1% (inactive) | 91.1% (inactive) | 3% (inactive) | -3.6% (inactive) | 4.73% (inactive) | 96.3% (inactive) | 0.05 (inactive) | 9% (inactive) | -0.82% (inactive)
3 | O=C(c1ccc(-c2ccccc2)c(F)c1)C1CCCN(C(=O)c2cncs2)C1 (stereo not given) | 100% (inactive) | 103% (inactive) | 95.9% (inactive) | 108% (inactive) | 91.8% (inactive) | 49.8 | 157% (inactive) | 11.9% (inactive) | 132% (inactive) | 7% (inactive) | -11% (inactive) | 13.7% (inactive) | 101% (inactive) | -0.47 (inactive) | 9% (inactive) | -14.7% (inactive)
4 | CC(C)[N+](C)(CCOC(=O)C1c2ccccc2Oc2ccccc21)C(C)C | 99.6% (inactive) | 101% (inactive) | 109% (inactive) | 85.3% (inactive) | 101% (inactive) | 56 | 192% (inactive) | 1.62% (inactive) | 81.9% (inactive) | 0% (inactive) | -3.24% (inactive) | 9.45% (inactive) | 97.3% (inactive) | -0.09 (inactive) | 7% (inactive) | 1.41% (inactive)
5 | OC[C@H]1O[C@@H](n2cnc3c(NC4CCCC4)ncnc32)[C@H](O)[C@@H]1O | 96.8% (inactive) | 98.9% (inactive) | 98.8% (inactive) | 99.4% (inactive) | 98.4% (inactive) | 52.6 | 139% (inactive) | 6.29% (inactive) | 102% (inactive) | 4% (inactive) | 7.18% (inactive) | -1.41% (inactive) | 104% (inactive) | 0.18 (inactive) | 2% (inactive) | -8.27% (inactive)
6 | CC(=O)OCC(=O)[C@@]12OC3(CCCC3)O[C@@H]1C[C@H]1[C@@H]3CCC4=CC(=O)C=C[C@]4(C)[C@@]3(F)[C@@H](O)C[C@@]12C | 98.5% (inactive) | 96.9% (inactive) | 99.8% (inactive) | 106% (inactive) | 101% (inactive) | 61.4 | 173% (inactive) | -12.4% (inactive) | 97% (inactive) | 2% (inactive) | 26.6% (inactive) | -4.26% (inactive) | 96.4% (inactive) | 0.9 (active) | 6% (inactive) | -3.43% (inactive)
7 | O=S(=O)(NCCCCCNS(=O)(=O)c1ccccc1)c1ccccc1 | 104% (inactive) | 105% (inactive) | 95.9% (inactive) | 92.3% (inactive) | 92.8% (inactive) | 57.2 | 127% (inactive) | -13.3% (inactive) | 104% (inactive) | -3% (inactive) | 3.03% (inactive) | 1.49% (inactive) | 103% (inactive) | 0.56 (active) | 10% (inactive) | -11.5% (inactive)
8 | OC(CCN1CCCCC1)(c1ccccc1)C1CCCCC1 (stereo not given) | 107% (inactive) | 102% (inactive) | 108% (inactive) | 106% (inactive) | 105% (inactive) | 40.6 | 185% (inactive) | 0% (inactive) | 97.3% (inactive) | -3% (inactive) | -9.7% (inactive) | -2.57% (inactive) | 108% (inactive) | -0.05 (inactive) | 5% (inactive) | -8.27% (inactive)
9 | COc1cc2c(cc1OC)-c1cc(OCc3ccccc3Cl)nc(=O)n1CC2 | 98.8% (inactive) | 98.9% (inactive) | 101% (inactive) | 99.4% (inactive) | 97.5% (inactive) | 57.7 | 172% (inactive) | 9.09% (inactive) | 97.5% (inactive) | 4% (inactive) | 4.7% (inactive) | -7% (inactive) | 99.8% (inactive) | 0.06 (inactive) | 4% (inactive) | -18% (inactive)
10 | COc1ccc(C=NCC2COc3ccccc3O2)cc1OC (stereo not given) | 103% (inactive) | 101% (inactive) | 98.8% (inactive) | 90.3% (inactive) | 95.5% (inactive) | 62.8 | 187% (inactive) | 0.69% (inactive) | 104% (inactive) | -1% (inactive) | 17.1% (inactive) | -2.12% (inactive) | 107% (inactive) | 0.63 (active) | 10% (inactive) | -5.05% (inactive)
